The text below walks through data of PubChem BioAssay (NCATS).

Values joined by “and” are separate entries in the source; they are usually repeats but may differ in a detail not shown here. Equal values may be shown once. Results filed as inconclusive are left out. Some structures have more than one record in an assay (separate samples or runs), and their calls can disagree. Active and inactive are the calls of the source. Unless noted, calls come from the whole dose curve.

Assay [1] concerns the target Bile acid receptor (Homo sapiens) (UniProt Q96RI1). The experiment in a line: qHTS assay for small molecule agonists of farnesoid X receptor signaling (AID 588527).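 Note: 0% = vehicle basal and 100% = reference agonist.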 The following applies: HEK293T FXR-UAS-bla, beta-lactamase ratio, 16 h; stronger effect = higher value. An outline of the steps: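 Read-out: beta-lactamase reporter fluorescence with CCF4 substrate in GeneBLAzer FXR-UAS-bla HEK293T cells, after 16 h compound exposure at 37 C. Response scaled between DMSO basal (0%) and chenodeoxycholic acid at 100 uM (100%).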
Background: In qHTS, concentration-response curves come from the screen itself.

The target of assay [2] is Peroxisome proliferator-activated receptor delta (Homo sapiens) (UniProt Q03181). Description: qHTS assay for small molecule agonists of peroxisome proliferator-activated receptor delta signaling (AID 588534).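 Note: 0% = DMSO basal wells and 100% = positive control agonist at 10 µM.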 The following applies: HEK293T PPARdelta-UAS-bla, beta-lactamase ratio, 18 h; series mostly up to 76.7 µM. The method, boiled down: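 EC50 and efficacy values derive from Hill fits of a concentration series in a beta-lactamase reporter cell assay. Exposure is 18 hrs at 37 C, with CCF4 fluorescence as the readout.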
Peroxisome proliferator-activated receptor delta (Homo sapiens), sequence (Q03181 whole entry, looked up): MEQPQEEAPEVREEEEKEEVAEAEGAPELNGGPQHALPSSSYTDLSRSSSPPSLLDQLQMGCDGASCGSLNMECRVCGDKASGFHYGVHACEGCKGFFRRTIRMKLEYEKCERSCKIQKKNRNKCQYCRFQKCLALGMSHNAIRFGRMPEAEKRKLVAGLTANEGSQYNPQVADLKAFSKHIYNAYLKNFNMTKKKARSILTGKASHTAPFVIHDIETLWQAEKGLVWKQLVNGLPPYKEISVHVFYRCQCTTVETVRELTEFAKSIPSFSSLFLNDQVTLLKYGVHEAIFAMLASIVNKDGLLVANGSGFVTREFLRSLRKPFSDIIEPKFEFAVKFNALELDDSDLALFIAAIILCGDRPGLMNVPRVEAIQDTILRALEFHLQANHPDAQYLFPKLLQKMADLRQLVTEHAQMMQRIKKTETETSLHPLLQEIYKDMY

The target of assay [3] is Glucocorticoid receptor (Homo sapiens) (UniProt P04150). Description: qHTS assay for small molecule agonists of glucocorticoid receptor signaling (AID 588532; active = well fitted curve in the direction sought with a large enough effect in the signal ratio, with a control signal flat; the % refers to the signal ratio;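 note: 100% = dexamethasone at 0.1 µM and 0% = DMSO only wells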). The following applies: HeLa MMTV-bla, beta-lactamase ratio, agonist, 18 h; stronger effect = higher value; percent of dexamethasone control, DMSO zero. The method, boiled down: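 Quantitative HTS using CellSensor MMTV-bla HeLa cells in charcoal/dextran-treated serum; compounds tested up to 92 uM. After 18 h at 37 C, CCF4 dye reported reporter induction.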
Glucocorticoid receptor (Homo sapiens), sequence (P04150 whole entry, looked up): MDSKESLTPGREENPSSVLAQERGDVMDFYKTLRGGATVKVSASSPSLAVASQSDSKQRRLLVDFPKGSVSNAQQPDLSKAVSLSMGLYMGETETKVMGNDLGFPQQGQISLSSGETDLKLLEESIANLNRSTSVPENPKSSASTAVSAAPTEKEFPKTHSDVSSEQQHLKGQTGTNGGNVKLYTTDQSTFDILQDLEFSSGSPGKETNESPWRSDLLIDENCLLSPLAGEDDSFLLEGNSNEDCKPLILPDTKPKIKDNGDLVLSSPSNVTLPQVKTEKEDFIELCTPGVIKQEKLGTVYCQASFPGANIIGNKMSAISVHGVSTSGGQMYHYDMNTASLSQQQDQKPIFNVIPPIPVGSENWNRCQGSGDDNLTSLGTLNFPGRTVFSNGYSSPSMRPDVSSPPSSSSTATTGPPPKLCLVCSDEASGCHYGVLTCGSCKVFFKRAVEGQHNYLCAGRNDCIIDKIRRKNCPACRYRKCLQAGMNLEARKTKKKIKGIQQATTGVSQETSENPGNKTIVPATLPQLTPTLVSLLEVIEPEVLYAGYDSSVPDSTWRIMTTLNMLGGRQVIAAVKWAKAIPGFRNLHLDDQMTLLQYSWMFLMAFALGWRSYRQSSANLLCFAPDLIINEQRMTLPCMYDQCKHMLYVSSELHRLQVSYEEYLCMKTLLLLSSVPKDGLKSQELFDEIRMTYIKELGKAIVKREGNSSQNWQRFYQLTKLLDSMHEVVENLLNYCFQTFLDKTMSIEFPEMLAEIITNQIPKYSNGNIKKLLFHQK

The nature of assay [4]: qHTS assay for small molecule antagonists of peroxisome proliferator-activated receptor delta signaling (AID 588535; active = well fitted inhibition curve with a large enough effect in the signal ratio, with a control signal flat, not every such curve was filed as active; the % refers to the signal ratio;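 for max response: cells co-treated with a PPAR-delta agonist as stimulator during compound exposure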). The following applies: HEK293T PPARd-UAS-bla, beta-lactamase FRET ratio, 18 h; 460 nm channel. An outline of the steps:
(§1)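 Antagonist-mode qHTS using GeneBLAzer PPAR-delta-UAS-bla HEK293T cells; compound exposure 18 hrs at 37 C over a titration. Ratiometric CCF4 fluorescence at 460/530 nm; concentration-response points fitted to the Hill equation.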

In assay [5] the target is Peroxisome proliferator-activated receptor delta (Homo sapiens) (UniProt Q03181). Described as above. The following applies: HEK293T PPARd-UAS-bla, beta-lactamase FRET ratio, 18 h; series mostly up to 76.7 µM. The method, boiled down: as §1
The target of assay [6] is Peroxisome proliferator-activated receptor gamma (Homo sapiens) (UniProt P37231). Description: qHTS assay for small molecule agonists of peroxisome proliferator-activated receptor gamma signaling (AID 588536; active = well fitted curve in the direction sought with a large enough effect in the signal ratio, with a control signal flat, not every such curve was filed as active; the % refers to the signal ratio;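 note: 0% = DMSO basal wells and 100% = rosiglitazone at 2 µM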). The conditions noted are these: HEK293 PPARg-UAS-bla, beta-lactamase ratio, 16 h, percent of rosiglitazone response, DMSO as zero; series mostly up to 76.7 µM. The method, boiled down:
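Beta-lactamase reporter read-out: CCF4 fluorescence (ex 405, em 460/530 nm) after 2 h at RT. HEK293 GeneBLAzer cells were treated for 16 h at 37 C. Hill fits gave EC50 and efficacy versus 2 uM rosiglitazone (100%) and DMSO (0%).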

The target is the same in assay [7]. Description: qHTS assay for small molecule antagonists of peroxisome proliferator-activated receptor gamma signaling (AID 588537; active = well fitted inhibition curve with a large enough effect in the signal ratio, with a control signal flat, not every such curve was filed as active; the % refers to the signal ratio; note: potency is the fitted concentration of half-maximal effect). The conditions noted are these: HEK293 PPARg-UAS-bla, beta-lactamase ratio, antagonist mode; series mostly up to 76.8 µM. The method, boiled down: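 Cell-based beta-lactamase assay; GW9662 served as the antagonist control. Stimulation used rosiglitazone, final 50 nM, 16 h, 37 C.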

For assay [8], the target named is Vitamin D3 receptor (Homo sapiens) (UniProt P11473). The experiment in a line: qHTS assay for small molecule antagonists of vitamin D receptor signaling (AID 588541).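 Note: receptor activated by calcitriol during compound treatment; % is set by controls: 0 for no effect and ±100 for the full control effect.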 The conditions noted are these: HEK293T VDR-UAS-bla, beta-lactamase ratio, antagonist mode; series mostly up to 76.7 µM. The method, boiled down:
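Antagonist-mode beta-lactamase reporter assay: HEK293T VDR-UAS-bla cells were exposed to titrated compound alongside 1-alpha,25-dihydroxyvitamin D3 at 3 nM final for 16 h. Values were normalized to the 50 nM agonist control and DMSO basal, with IC50 and efficacy from Hill equation fits.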

For assay [9] the target is unchanged. Description: qHTS assay for small molecule agonists of vitamin D receptor signaling (AID 588543).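 Note: 0% = DMSO basal and 100% = reference agonist control.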 The following applies: HEK293T VDR-UAS-bla, beta-lactamase ratio, 16 h; series mostly up to 76.8 µM. The method, boiled down:
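VDR-UAS-bla HEK293T cells, 2000/well, 2% charcoal-stripped FBS; compound titration 16 h at 37 C; CCF4 beta-lactamase ratio read. Normalized to 50 nM 1-alpha,25-dihydroxyvitamin D3 (100%) and DMSO; Hill fit gives EC50, efficacy.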

A short description of assay [10]: qHTS assay for small molecule agonists of retinoid X receptor alpha signaling (AID 588544).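 For activation: 0% = DMSO basal wells and 100% = reference agonist.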 The conditions noted are these: HEK293T RXRa-UAS-bla, beta-lactamase reporter, 18 h; 530 nm emission.
Assay [11] concerns the target Retinoic acid receptor RXR-alpha (Homo sapiens) (UniProt P19793). The description is as above. The following applies: HEK293T RXRa-UAS-bla, beta-lactamase reporter, 18 h; series mostly up to 76.7 µM.
Assay [12] can be described thus: qHTS assay for small molecule antagonists of retinoid X receptor alpha signaling (AID 588546; active = well fitted inhibition curve with a large enough effect in the signal ratio, with a control signal flat, not every such curve was filed as active; the % refers to the signal ratio;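 note: cells stimulated with 9-cis-retinoic acid as agonist; % is set by controls: 0 for no effect and ±100 for the full control effect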). The following applies: HEK293T RXRa-UAS-bla, beta-lactamase ratio, antagonist mode; measured here: W530 green channel, cytotoxicity proxy. An outline of the steps: (§2)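 Beta-lactamase reporter inhibition, read as CCF4 fluorescence ratio (ex 405, em 460/530 nm) after 2 h at RT. HEK293T UAS-bla cells, 2500/well, were stimulated with 9-cis-RA at 500 or 100 nM final alongside test compound for 18 h at 37 C.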

The target of assay [13] is Retinoic acid receptor RXR-alpha (Homo sapiens) (UniProt P19793). Described as above. The conditions noted are these: HEK293T RXRa-UAS-bla, beta-lactamase ratio, antagonist mode. An outline of the steps: as §2
Retinoic acid receptor RXR-alpha (Homo sapiens), sequence (P19793 whole entry, looked up): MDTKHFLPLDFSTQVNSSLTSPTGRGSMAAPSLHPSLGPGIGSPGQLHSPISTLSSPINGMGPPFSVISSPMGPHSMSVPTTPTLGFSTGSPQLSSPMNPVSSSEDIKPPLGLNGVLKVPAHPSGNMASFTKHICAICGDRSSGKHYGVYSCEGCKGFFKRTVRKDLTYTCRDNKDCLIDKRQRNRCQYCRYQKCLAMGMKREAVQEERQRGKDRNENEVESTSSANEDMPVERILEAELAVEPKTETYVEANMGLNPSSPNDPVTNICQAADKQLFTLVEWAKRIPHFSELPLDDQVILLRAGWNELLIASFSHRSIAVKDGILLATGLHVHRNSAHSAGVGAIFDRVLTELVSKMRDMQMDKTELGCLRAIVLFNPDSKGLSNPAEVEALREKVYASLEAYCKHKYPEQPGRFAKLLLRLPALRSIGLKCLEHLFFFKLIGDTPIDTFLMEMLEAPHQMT
For assay [14], the target named is Voltage-gated inwardly rectifying potassium channel KCNH2 (Homo sapiens) (UniProt Q12809). Description: qHTS Assay for Small Molecule Inhibitors of the Human hERG Channel Activity (AID 588834; active = well fitted inhibition curve with a large enough effect;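 note: top concentration of the series differs between compounds; % is set by controls: 0 for no effect and ±100 for the full control effect; lower thallium flux fluorescence means stronger hERG block; nearly all actives have a fitted effect of over 50% in size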). The following applies: U2OS BacMam hERG, FluxOR thallium flux fluorescence; series mostly up to 46.1 µM. The method, boiled down: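 Thallium serves as surrogate for K+ influx through BacMam-delivered hERG in U2OS cells. Compounds are added for about 10 minutes after dye loading; stimulation buffer then starts flux, monitored kinetically on FDSS.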

The target in assay [15] is Luciferin 4-monooxygenase (Photinus pyralis) (UniProt P08659). Description: Biochemical firefly luciferase enzyme assay for NPC (AID 624030; active = well fitted inhibition curve with a large enough effect; note: nearly all actives have a fitted effect of over 70% in size; note: potency is the fitted concentration of half-maximal effect). The following applies: purified P. pyralis luciferase, luminescence, 5 min; series mostly up to 58.6 µM. The method, boiled down: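 Direct inhibition of firefly luciferase enzyme (10 nM final, 50 mM Tris Acetate) assessed by luminescence within 5 minutes. Percent activity scaled between DMSO and PTC124 positive control, with concentration-effect curves classified by fit quality and response.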
Luciferin 4-monooxygenase (Photinus pyralis), sequence (P08659 whole entry, looked up): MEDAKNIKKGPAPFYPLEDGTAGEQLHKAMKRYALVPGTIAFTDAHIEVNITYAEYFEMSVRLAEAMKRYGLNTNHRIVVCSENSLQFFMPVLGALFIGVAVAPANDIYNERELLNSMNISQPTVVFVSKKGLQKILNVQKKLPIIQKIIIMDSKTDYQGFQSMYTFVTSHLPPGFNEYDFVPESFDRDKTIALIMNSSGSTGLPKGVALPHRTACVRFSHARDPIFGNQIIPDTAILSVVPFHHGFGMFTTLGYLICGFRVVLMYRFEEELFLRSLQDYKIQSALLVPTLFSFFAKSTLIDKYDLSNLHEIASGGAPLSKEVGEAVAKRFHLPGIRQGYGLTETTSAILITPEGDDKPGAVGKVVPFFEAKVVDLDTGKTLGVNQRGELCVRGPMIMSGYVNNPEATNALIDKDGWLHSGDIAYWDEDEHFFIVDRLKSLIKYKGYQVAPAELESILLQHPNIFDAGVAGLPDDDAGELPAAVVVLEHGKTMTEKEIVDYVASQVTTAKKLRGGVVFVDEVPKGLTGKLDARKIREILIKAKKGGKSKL

Assay [16] deals with Glucocorticoid receptor (Homo sapiens) (UniProt P04150). Description: qHTS assay for small molecule antagonists of glucocorticoid receptor signaling (AID 588533; active = well fitted inhibition curve with a large enough effect in the signal ratio, with a control signal flat, not every such curve was filed as active; the % refers to the signal ratio;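 note: cells stimulated with 2 nM dexamethasone as agonist; % is set by controls: 0 for no effect and ±100 for the full control effect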). The following applies: HeLa MMTV-bla, GRE beta-lactamase ratio, antagonist mode, 18 h; series mostly up to 76.8 µM. An outline of the steps: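 Antagonist-mode qHTS: compound titrations added to GRE-bla HeLa cells, then dexamethasone 2 nM final; 18 h, 37 C. CCF4 FRET fluorescence normalized to dexamethasone and DMSO; IC50 from Hill fit.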

The target in assay [17] is Thyroid hormone receptor beta (Homo sapiens) (UniProt P10828). Description: qHTS assay for small molecule agonists of thyroid hormone receptor beta signaling (AID 588545). The following applies: TR-UAS-bla GripTite HEK 293, beta-lactamase ratio, agonist mode, 18 h, percent of T3 response, DMSO as zero; series mostly up to 76.7 µM. The method, boiled down: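 In this cell-based screen, titrated compounds act on HEK 293 cells held in medium with 2% charcoal/dextran FBS, NEAA and pyruvate for 18 hrs at 37 C. Responses are expressed relative to T3 (10 nM) as 100% and basal DMSO as 0%.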
Thyroid hormone receptor beta (Homo sapiens), sequence (P10828 whole entry, looked up): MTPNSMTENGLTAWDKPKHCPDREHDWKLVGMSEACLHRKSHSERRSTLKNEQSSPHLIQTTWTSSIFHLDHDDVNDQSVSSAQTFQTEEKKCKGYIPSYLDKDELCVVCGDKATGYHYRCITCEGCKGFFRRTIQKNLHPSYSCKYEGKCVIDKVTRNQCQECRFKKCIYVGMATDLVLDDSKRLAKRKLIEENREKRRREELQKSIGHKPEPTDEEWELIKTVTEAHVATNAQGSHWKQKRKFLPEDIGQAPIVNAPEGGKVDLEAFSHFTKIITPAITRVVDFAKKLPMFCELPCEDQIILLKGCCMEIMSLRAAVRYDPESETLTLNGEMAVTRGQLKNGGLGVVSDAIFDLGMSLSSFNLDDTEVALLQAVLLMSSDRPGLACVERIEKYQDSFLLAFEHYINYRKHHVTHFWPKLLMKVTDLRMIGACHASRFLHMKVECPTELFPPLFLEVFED

Assay [18] has the same target. Description: qHTS assay for small molecule antagonists of thyroid hormone receptor beta signaling (AID 588547; active = well fitted inhibition curve with a large enough effect in the signal ratio, with a control signal flat, not every such curve was filed as active; the % refers to the signal ratio;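 note: cells stimulated with 0.4 nM T3 agonist during compound exposure; % is set by controls: 0 for no effect and ±100 for the full control effect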). The following applies: TR-UAS-bla HEK293, beta-lactamase ratio, antagonist mode, 18 h. An outline of the steps: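 Inhibition of T3-driven (0.4nM final) beta-lactamase reporter activity was measured over 0.59 nM to 92 uM compound after 18 h at 37 C. The cells were GripTite HEK293 TR-UAS-bla in charcoal/dextran-stripped serum, with CCF4 ratio read-out and IC50 from Hill fits.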

Peroxisome proliferator-activated receptor gamma (Homo sapiens), sequence (P37231 whole entry, looked up): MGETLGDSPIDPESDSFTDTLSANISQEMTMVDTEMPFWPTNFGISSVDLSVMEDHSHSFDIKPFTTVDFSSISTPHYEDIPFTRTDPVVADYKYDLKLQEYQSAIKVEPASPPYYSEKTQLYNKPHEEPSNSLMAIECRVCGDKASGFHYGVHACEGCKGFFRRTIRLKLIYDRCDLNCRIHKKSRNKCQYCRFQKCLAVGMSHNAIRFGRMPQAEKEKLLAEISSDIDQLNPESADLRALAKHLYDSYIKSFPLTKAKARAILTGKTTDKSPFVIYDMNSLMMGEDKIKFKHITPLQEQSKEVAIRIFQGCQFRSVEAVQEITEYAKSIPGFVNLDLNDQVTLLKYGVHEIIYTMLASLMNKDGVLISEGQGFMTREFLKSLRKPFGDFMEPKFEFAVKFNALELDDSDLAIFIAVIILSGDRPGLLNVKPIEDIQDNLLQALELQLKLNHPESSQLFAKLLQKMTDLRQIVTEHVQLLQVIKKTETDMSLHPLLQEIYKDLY
Bile acid receptor (Homo sapiens), sequence (Q96RI1 whole entry, looked up): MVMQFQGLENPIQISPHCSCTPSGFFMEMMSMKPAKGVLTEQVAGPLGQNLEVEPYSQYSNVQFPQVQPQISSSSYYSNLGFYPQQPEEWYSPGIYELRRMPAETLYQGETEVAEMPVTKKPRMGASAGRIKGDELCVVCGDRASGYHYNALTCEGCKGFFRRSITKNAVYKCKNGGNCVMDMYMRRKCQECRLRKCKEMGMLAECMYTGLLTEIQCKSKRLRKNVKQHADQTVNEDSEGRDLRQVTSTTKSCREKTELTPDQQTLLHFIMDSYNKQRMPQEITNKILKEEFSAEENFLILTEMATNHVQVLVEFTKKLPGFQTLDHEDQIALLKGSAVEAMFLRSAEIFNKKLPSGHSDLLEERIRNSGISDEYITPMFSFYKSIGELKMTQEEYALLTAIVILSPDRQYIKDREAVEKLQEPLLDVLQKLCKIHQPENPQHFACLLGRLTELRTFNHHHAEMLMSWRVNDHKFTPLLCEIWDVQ
Vitamin D3 receptor (Homo sapiens), sequence (P11473 whole entry, looked up): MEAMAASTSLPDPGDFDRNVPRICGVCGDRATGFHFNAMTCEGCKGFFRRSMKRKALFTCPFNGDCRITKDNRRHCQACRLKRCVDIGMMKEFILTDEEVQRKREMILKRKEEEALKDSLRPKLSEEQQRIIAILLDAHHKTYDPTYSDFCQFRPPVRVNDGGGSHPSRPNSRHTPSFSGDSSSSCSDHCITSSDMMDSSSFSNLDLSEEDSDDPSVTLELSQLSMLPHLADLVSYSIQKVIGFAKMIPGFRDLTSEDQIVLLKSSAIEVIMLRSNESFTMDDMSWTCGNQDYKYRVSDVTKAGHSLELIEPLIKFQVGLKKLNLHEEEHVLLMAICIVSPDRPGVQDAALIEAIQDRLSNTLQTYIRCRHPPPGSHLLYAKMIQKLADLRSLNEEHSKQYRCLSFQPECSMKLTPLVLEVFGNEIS

For the compound `COc1ccccc1O`, the activation in [1] was -0.0206% (inactive) and -3.83% (inactive) and 1.01% (inactive). Further, the outcome in assay [2] was inactive.
`CCOP(=O)(NC(C)C)Oc1ccc(SC)c(C)c1` (stereo unspecified): the activation in assay [1] was 5.65% (inactive) and 4.82% (inactive); in assay [3], 3.01% (inactive) and -4.29% (inactive). For the same compound, the outcome in assay [2], in [6] and in [9] was inactive. Also, the max response in assay [4] was 97.8%; in assay [10], 8.26%; in [12], 1.81% and -9.53%; in [13] it was -12.2% (inactive) and -3.23% (inactive). The Potency result in assay [5], in assay [8], in assay [11], in assay [14] and in [15] was “inactive” each time. For the same compound, in assay [7], the Potency result is “inactive and 44.7 µM (active)”.
In the case of `CCCCCCCCCCCCCC(=O)OC(C)C`, the activation in assay [1] was -0.914% (inactive). Moreover, the result in [2] was inactive.
Regarding `CCCCC(CC)COC(=O)c1ccccc1C(=O)OCC(CC)CCCC` (stereo unspecified), the activation in [1] is 0.71% (inactive) and -2.22% (inactive); in assay [3], 0.194% (inactive) and -1.46% (inactive). In addition, the Potency result in [16], in [5], in assay [7], in assay [8], in assay [11] and in assay [14] was “inactive” in each case. Besides, in assay [15], the Potency entry is “inactive”. Also, the result in [2], in [6], in assay [9] and in assay [17] was inactive. Moreover, the max response in assay [4] is -2.79% and 33.6%; in assay [10], -20.4% and -8.96%; in assay [12], -12.5% and -12.9%; in assay [13] it was 9.66% (inactive) and 2.99% (inactive). The activity change % (negative = inhibition) in assay [18] is -25.5% (inactive) and -4.42% (inactive).
Take `c1cc2ccc3cccc4ccc(c1)c2c34`: the activation is -4.41% (inactive) and -1.09% (inactive) in [1]; 1.46% (inactive) and -7.46% (inactive) in [3]. For the same compound, the Potency result in assay [16], in assay [5], in [7], in assay [8], in [11] and in assay [14] was “inactive” in each case. In assay [15], the Potency result is “inactive”. Moreover, the result in [2], in assay [6], in [9] and in assay [17] was inactive. The max response is 50.8% and 2.37% in assay [4]; -6.58% and -8.62% in [10]; -9.93% and -1.15% in [12]; 0.282% (inactive) and -8.73% (inactive) in assay [13]. In addition, the activity change % (negative = inhibition) in [18] is 8.95% (inactive).
With `Nc1cccc2c(N)cccc12`, the activation was -1.29% (inactive) and -1.59% (inactive) in assay [1]; -1.46% (inactive) in assay [3]. Moreover, the outcome in assay [2] was inactive. Besides, in assay [4], the max response amounted to 0.56%. In assay [5], the Potency entry is “inactive”.
On to `Nc1ccc([N+](=O)[O-])cc1O`, for which the activation in assay [1] was -3.53% (inactive) and -2.23% (inactive). The result in assay [2] was inactive.
For `O=C(Oc1ccccc1)c1cccc(C(=O)Oc2ccccc2)c1`, in assay [1], the activation was 0.748% (inactive).
Take `c1ccc2occc2c1`: in assay [1], the activation was 3.58% (inactive) and 1.61% (inactive). The Potency entry in [7] is “inactive”. The activity change % (negative = inhibition) in assay [18] is -0.0158% (inactive) and 0.269% (inactive).
In the case of `Nc1ccc(N=Nc2ccccc2)cc1`, the activation in assay [1] is -11.4% (inactive); in [3] it was -2.94% (inactive). Further, the Potency result in assay [16], in assay [5], in assay [7], in assay [8] and in assay [11] was “inactive” in each case. Also, the outcome in assay [2], in [6], in assay [9] and in assay [17] was inactive. The max response was 4.67% in assay [4] and -10.7% in assay [10]. Also, in assay [18], the activity change % (negative = inhibition) was -2.63% (inactive). For the same compound, the Potency in assay [15] was 5.26 µM (active).
